Screening results (PubChem)
C_diff_HTS = C. difficile growth inhibition; Clostridium difficile clinical isolate growth, OD600, 24 h; active compounds read low; growth activity, negative = inhibition, % at 16 µg/mL (by protocol); actives 0.25% (n = 86,000); AID 1259249;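 active means mean growth activity at or below -80% and every replicate also at or below -80%; inconclusive means mean at or below -80% but some replicate above -80%; inactive means mean growth activity above -80%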;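 further: 0% = DMSO wells and -100% = levofloxacin 16 µg/mL wells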
T_cruzi_growth-1 = inhibitors of T. cruzi proliferation; T. cruzi beta-gal in NIH3T3, GalScreen luminescence, 90 h; inhibition, % at 8.34 µM; actives 5.9% (n = 77,000);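 active means mean inhibition above about 93%, with at least 55% of replicates each passing it, limit read from the data, passing the limit was not always enough; inconclusive means only one of those two conditions holds; inactive means neither condition holds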
Pf_Dd2_growth = P. falciparum Dd2 growth inhibition | SYBR Green, 72 h; active compounds read low | activity change, % at 10 µM | AID 1159554 | actives 2.3% (n = 94,000); in the data active means activity change below about -80%; inconclusive means no clear call, values can overlap the other calls
T_cruzi_growth-2 = Trypanosoma cruzi proliferation inhibition | shares compounds with T_cruzi_growth-1 | T. cruzi beta-gal in NIH3T3, GalScreen luminescence, 90 h | inhibition, % at 8.35 µM | actives 72% (n = 5,600);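 active means mean replicate inhibition above about 95% and at least 55% of replicates individually reaching it, limit read from the data; inconclusive means only one of the two criteria is met; inactive means neither criterion is met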
T_cruzi_growth-3 = inhibitors of T. cruzi proliferation; shares compounds with T_cruzi_growth-1; T. cruzi beta-gal in NIH3T3, GalScreen luminescence, 90 h; inhibition, % at 2.09 µM; actives 21% (n = 5,600); AID 651740;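 active means mean inhibition above about 95%, with at least 55% of replicates also reaching it, limit read from the data; inconclusive means meets just one of the two conditions; inactive means meets neither condition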;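 further: plate controls were neutral control median for no effect and positive control median for full effect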
3T3_cytotox = NIH/3T3 (mouse) viability loss; actives 14% (n = 5,600); NIH/3T3 viability, CellTiter-Glo ATP luminescence, 90 h; shares compounds with T_cruzi_growth-1; cytotoxicity (signal decrease), % at 8.35 µM; AID 651742;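 active means mean signal decrease across replicates above about 35% based on untreated-well scatter, with enough replicates individually passing, limit read from the data; inconclusive means no rule stated though some were filed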;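 further: 0% = median of neutral control wells and 100% = median of positive control wells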
3T3_cytotox_2 = kills mouse NIH/3T3 fibroblasts; shares compounds with T_cruzi_growth-1; NIH/3T3 viability, CellTiter-Glo ATP luminescence, 90 h; inhibition, % at 24.9 µM; actives 56% (n = 5,600); AID 651744;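 active means mean loss of cell viability signal at or above a set limit, and enough replicates individually reaching it; inconclusive means meets only the mean limit or only the replicate share; inactive means meets neither condition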;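 further: 0% = median of neutral control wells and 100% = median of positive control wells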
Active calls of the source: *; ? = inconclusive; / = no result shown. An excerpt weighted towards active compounds, which were near 6.7% of everything screened.

SMILES C_diff_HTS T_cruzi_growth-1 Pf_Dd2_growth T_cruzi_growth-2 T_cruzi_growth-3 3T3_cytotox 3T3_cytotox_2
C[C@@H]1CCCCO[C@H](CN(C)C(=O)C2CCCCC2)[C@@H](C)CN([C@@H](C)CO)C(=O)c2cc(NC(=O)Nc3ccc(C(F)(F)F)cc3)ccc2O1 7 120* -88* 98* 106* -13 -8
C[C@H](CO)N1C[C@H](C)[C@H](CN(C)C(=O)Nc2ccnc(N3CCOCC3)c2)OCc2ccccc2-c2ccccc2C1=O -5 110* 15 ? 85 4 24
C[C@H](CO)N1C[C@H](C)[C@@H](CN(C)C)Oc2ncc(C#Cc3ccccc3F)cc2C1=O 6 23 -19 / / / /
O=C(Nc1ccccc1F)N1CCCCN2[C@H](CO)[C@@H](c3ccc(C4=CCCCC4)cc3)[C@H]2C1 20 103* -55 111* 73 39* 107*
Cc1cccc(-c2ccc([C@@H]3[C@@H](CO)N4CCCCN(S(=O)(=O)c5cccc(C)c5)C[C@H]34)cc2)c1 -7 90 -35 / / / /
C[C@@H]1CN([C@H](C)CO)C(=O)c2cc(NC(=O)Nc3ccc(F)cc3)ccc2O[C@@H](C)CCCCO[C@@H]1CN(C)S(=O)(=O)c1ccc(F)cc1 -9 67 -80 / / / /
C[C@H](CO)N1C[C@H](C)[C@@H](CN(C)C(=O)C2CCC2)Oc2cc(C#CCN(C)C)ccc2S1(=O)=O 0 106* -9 99* 93 19 8
N#C[C@H]1[C@@H](c2ccc(C#CC3CCCCC3)cc2)[C@@H](CO)N1C(=O)Nc1ccc(F)cc1 67 / -3 / / / /
C[C@@H](NC(=O)C[C@@H]1C[C@H]2c3cc(NC(=O)c4ccc5c(c4)OCO5)ccc3O[C@H]2[C@@H](CO)O1)c1ccccc1 -2 -30 12 / / / /
Cc1noc(C)c1NC(=O)Nc1cccc2c1O[C@@H](CN(C)Cc1ccncc1)[C@H](C)CN([C@@H](C)CO)C2=O -3 110* 8 -2 0 -6 -8
COc1ccc(S(=O)(=O)N(C)C[C@@H]2Oc3c(NC(=O)Nc4cccc5ccccc45)cccc3C(=O)N([C@H](C)CO)C[C@H]2C)cc1 4 58 -31 / / / /
CCC(=O)N(CC1CCC1)C[C@H]1[C@H](c2ccccc2)[C@@H](CO)N1C(C)=O -7 73 -6 / / / /
COc1ccc(NC(=O)N2CCCCN3[C@@H](CO)[C@@H](c4ccc(C5=CCCC5)cc4)[C@@H]3C2)cc1 14 94 -46 / / / /
CCc1cnc(N2[C@H](C#N)[C@@H](c3ccc(-c4cccc(F)c4)cc3)[C@H]2CO)s1 15 109* -7 110* 81 27 37
COc1cccc(S(=O)(=O)N2CCCCN3[C@H](C2)[C@H](c2ccc(C#CC4CC4)cc2)[C@@H]3CO)c1 34 72 -22 / / / /
COc1ccccc1NC(=O)N1CC(=O)N2[C@H](CO)[C@H](c3ccc(-c4ccccc4)cc3)[C@@H]2C1 -5 / 2 / / / /
COCC(=O)N(C)C[C@@H]1Oc2cc(C#CCC3CCCC3)ccc2S(=O)(=O)N([C@@H](C)CO)C[C@H]1C 0 / -75 / / / /
C[C@H]1CN([C@@H](C)CO)C(=O)c2cccc(NC(=O)CCCCCC(=O)Nc3ccccc3N)c2O[C@H]1CN(C)S(=O)(=O)c1ccccc1 -7 / -34 / / / /
C[C@@H]1CN([C@@H](C)CO)C(=O)c2cc(NS(=O)(=O)c3ccc(Cl)cc3)ccc2O[C@@H](C)CCCCO[C@@H]1CN(C)Cc1ccc(C(F)(F)F)cc1 5 96* -61 84 116* 15 93*
CC(C)CC#Cc1ccc2c(c1)O[C@@H](CN(C)C(=O)NC1CCCC1)[C@@H](C)CN([C@H](C)CO)S2(=O)=O -10 119* -28 106* 94 -3 102*
COc1ccc(S(=O)(=O)Nc2ccc3c(c2)C(=O)N([C@@H](C)CO)C[C@H](C)[C@H](CN(C)S(=O)(=O)c2ccc(Cl)cc2)OCCCC[C@@H](C)O3)cc1 5 99* -61 104* 84 10 -23
N#Cc1cccc(-c2ccc3c(c2)[C@@H]2[C@@H](CCN2C(=O)c2ccc4c(c2)OCO4)[C@@H](CO)N3)c1 -10 88 -14 / / / /
C[C@@H]1CN([C@@H](C)CO)C(=O)c2cc(NC(=O)Cn3cnnn3)ccc2O[C@H]1CN(C)C(=O)Nc1ccc(F)cc1 21 23 35 / / / /
